RORg inh: inhibitors of mouse ROR gamma transcriptional activity. P51450. Drosophila S2 Gal4-RORgamma UAS-luciferase reporter, 20 h. Potency, µM (titrated, usually from 53.6 µM), usual class: inhibitors. 310,000 compounds, 5.4% hits. AID 2551; note: nearly all actives have a fitted effect of over 60% in size
Target sequence (P51450 whole entry, looked up, the tested form may be a part): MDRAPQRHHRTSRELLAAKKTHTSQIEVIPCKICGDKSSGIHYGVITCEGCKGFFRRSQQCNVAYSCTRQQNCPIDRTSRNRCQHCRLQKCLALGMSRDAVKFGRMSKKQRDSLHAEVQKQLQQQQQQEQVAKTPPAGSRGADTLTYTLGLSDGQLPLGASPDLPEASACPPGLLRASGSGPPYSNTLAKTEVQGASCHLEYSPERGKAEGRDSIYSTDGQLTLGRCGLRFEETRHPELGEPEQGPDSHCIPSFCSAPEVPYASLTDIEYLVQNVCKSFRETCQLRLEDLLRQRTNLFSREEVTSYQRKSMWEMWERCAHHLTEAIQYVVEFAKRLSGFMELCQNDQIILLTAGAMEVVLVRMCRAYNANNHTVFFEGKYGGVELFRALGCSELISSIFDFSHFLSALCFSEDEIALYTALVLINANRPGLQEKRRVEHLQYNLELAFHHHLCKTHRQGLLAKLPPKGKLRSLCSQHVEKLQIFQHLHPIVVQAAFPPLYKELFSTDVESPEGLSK
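In this cell-based reporter format, copper sulfate (700 uM final) drives Gal4–ROR gamma fusion expression from a metallothionein promoter in Drosophila Schneider cells; compounds preincubated 1 hr, reporter read after 20 hr at ambient temperature.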
CtBP-E1A blk: inhibitors of CtBP/E1A interaction. AlphaScreen GST-E1A/His-CtBP binding, 1536-well; hits give low values. AID 651724. 340,000 compounds, 0.49% hits. activity change, % (concentration not given with the values); in the data active = activity change below about -65%; inconclusive = mostly about -30% to -63%
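GST-E1A and His-tagged CtBP (125 nM each as 5X stock) were preincubated with pin-transferred compound for 2 h at 37 °C in the dark, then glutathione donor and nickel acceptor beads were added for 1 h before AlphaScreen reading.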
VP16 counter: inhibits Gal4-VP16 luciferase reporter, ROR gamma counter-screen | Drosophila S2 Gal4-VP16 UAS-luciferase, luminescence, 20 h | Potency, µM (doses to about 53.6 µM), most hits filed as inhibitors | 310,000 compounds, 3.5% hits | AID 2546;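 note: Gal4-VP16 expression switched on by copper sulfate through the metallothionein promoter; nearly all actives have a fitted effect of over 50% in size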
Six1-Eya2 blk: blocks human Six1 binding to Eya2. AlphaScreen GST-Six1/His-Eya2 binding, biochemical; hits give low values. activity change, % (test concentration not listed). 360,000 compounds, 0.56% hits. AID 651725; in the data active = activity change below about -65%; inconclusive = mostly about -30% to -63%
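AlphaScreen luminescence read after one hour at 37 °C in darkness. Pin-transferred compounds met GST-Six1 and His-Eya2 protein (5X stock 250 nM/500 nM) plus glutathione donor and Ni-chelate acceptor beads (5X, 50 ug/mL).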
p53 reactivator: re-activators of mutant p53. H1299 p53-A138V BP100-luciferase reporter, luminescence, 24 h. Potency, µM (titrated, usually from 92.2 µM), usual class: activators. 320,000 compounds, 0.063% hits; note: nearly all actives have a fitted effect of over 45% in size
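H1299 (p53-null), stable ts p53-A138V + BP100-Luc; 1000 cells/well, Opti-MEM/10% FBS; cpd 4 pt, 1:5; 24 h, 37 deg C, 5% CO2; detection reagent 10 min RT; luminescence.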
Each line names hits and unclear results; the compound was inactive in the other large screens. Compounds with a hit are over-represented: about 5.4% of the library has one in this group of screens. Unless noted, calls come from the whole dose curve; as a rule, active = well fitted curve in the direction sought with a large enough effect; inconclusive = small, poorly fitted or top-dose-only effect, or another doubt; inactive = no such curve, though single readings can be large; an effect the other way counts as inactive or inconclusive.

CN1CCN(NC(=S)NC2CCCC2)CC1	none
COc1cc(NC(=O)c2ccc(C)cc2C)ccc1NC(=O)c1cc2ccccc2o1	RORg inh 1.6µM, VP16 counter inconclusive (no result: p53 reactivator)
Cc1cc(Nc2cccc(Cl)c2)nc(NCc2ccccc2)n1	RORg inh inconclusive, VP16 counter 16µM
COc1ccc(OC)c(N(CC(=O)Nc2cccc3ccccc23)S(C)(=O)=O)c1	none (no result: RORg inh, VP16 counter, p53 reactivator)
NC(=S)N/N=C/c1ccc(C(F)(F)F)cc1	RORg inh 5.01µM, VP16 counter 5.62µM
Cc1noc(C)c1NC(=O)N(C)C[C@H]1Oc2ccc(NC(=O)Cn3cnnn3)cc2C(=O)N([C@H](C)CO)C[C@@H]1C	none (no result: RORg inh, VP16 counter)
CC(C)C[C@H](NC(=O)CNC(=O)[C@@H]1CCCN1C(=O)[C@H](CCCNC(=N)N)NC(=O)[C@H](CC(=O)O)NC(=O)[C@@H](NC(=O)[C@H](CC(N)=O)NC(=O)[C@@H](NC(=O)[C@H](CC(=O)O)NC(=O)CNC(=O)[C@@H](NC(=O)[C@@H](NC(=O)[C@H](C)NC(=O)[C@@H](N)CCC(N)=O)[C@@H](C)O)C(C)C)C(C)C)[C@@H](C)O)C(=O)N[C@@H](CC(C)C)C(=O)N[C@@H](CC(=O)O)C(=O)N[C@@H](CC(C)C)C(=O)N[C@@H](CCCCN)C(=O)O	none (no result: CtBP-E1A blk, Six1-Eya2 blk, p53 reactivator)
N#Cc1c(N)n(CCc2ccc(F)cc2)c2nc3ccccc3nc12	none
COC(=O)COn1c(-n2nc(C)cc2C)nc2ccccc2c1=O	RORg inh 4µM, VP16 counter 8.9µM
CSc1nnc2ccc(-c3ccccn3)nn12	none
COc1ccc(C(=O)CC(=O)c2ccccc2O)cc1	RORg inh 7.9µM, VP16 counter 6.3µM
O=C(NNC(=O)c1ccccc1C(=O)O)c1ccc(-c2ccccc2)cc1	RORg inh 14µM (no result: CtBP-E1A blk, Six1-Eya2 blk)
O=C(N/N=C/c1cc(Br)c(Br)o1)C(O)c1ccccc1 (configuration not stated)	none
FC(F)(F)c1ccc(-c2nc(=S)[nH][nH]2)cc1	RORg inh 2.51µM
CO[C@@H]1COC(=O)CC=C[C@@H](C)[C@@H]2C=C[C@H](O)[C@@H](COC(=O)[C@H](C)NC(=O)CC=C[C@H]1C)O2	none (no result: CtBP-E1A blk, Six1-Eya2 blk, p53 reactivator)
Cc1nn(-c2ccc(C(F)(F)F)cn2)c(C)c1Oc1ccccc1O	none
CC(C)C[C@H](NC(=O)[C@H](Cc1c[nH]c2ccccc12)NC(=O)[C@H](CCCCN)NC(=O)CNC(=O)[C@H](CC(C)C)NC(=O)[C@H](CO)NC(=O)[C@@H](N)Cc1cnc[nH]1)C(=O)NCC(=O)N[C@@H](Cc1cnc[nH]1)C(=O)N1CCC[C@H]1C(=O)N[C@@H](CC(=O)O)C(=O)N[C@@H](CCCCN)C(=O)N[C@@H](Cc1ccccc1)C(=O)O	none (no result: CtBP-E1A blk, Six1-Eya2 blk, p53 reactivator)
NNC(=S)NC1CCCCC1	RORg inh 2.8µM, VP16 counter 7.1µM
COc1ccc(-c2csc(NC(=O)c3ccccc3Br)c2C(=O)O)cc1	Six1-Eya2 blk inconclusive
O=[N+]([O-])c1cccc(/C=N/NC2=NCCCCC2)c1	none
Cc1ccc(S(=O)(=O)N2C[C@H]3N(C(=O)OC(C)C)N(C(=O)OC(C)C)C[C@H](OC(=O)NCc4ccccc4F)[C@@]3(O)C2)cc1	none (no result: RORg inh, VP16 counter, p53 reactivator)
Cc1ccc(-c2nc3ccccc3s2)cc1NC(=S)NC(=O)c1cccc2ccccc12	p53 reactivator inconclusive
NS(=O)(=O)c1ccc(CNS(=O)(=O)c2cc(Cl)ccc2Cl)cc1	none
S=c1[nH]nc(C2CCCCC2)n1/N=C/c1ccccc1Br	RORg inh inconclusive, VP16 counter inconclusive
CCOC(=O)N1CCN(C(=S)NC(=O)c2nn(C)cc2Br)CC1	RORg inh 18µM, VP16 counter inconclusive
O=S(=O)(Cc1ccccc1Cl)N1CCCC1	CtBP-E1A blk -79
Cn1cc(C(=O)c2ccc(Cl)cc2Cl)cc1C(=O)N/N=C(\N)COc1cccc(C(F)(F)F)c1	RORg inh 2.2µM, VP16 counter 2µM
CCC(C)NC(=O)c1c(N)n(/N=C/c2ccccn2)c2nc3ccccc3nc12 (configuration not stated)	RORg inh 18µM
CC(=O)Nc1nc2ccccc2[nH]1	none (no result: CtBP-E1A blk)
O=C(Nc1nc2ccccc2[nH]1)c1ccccc1	RORg inh 6.3µM, VP16 counter 7.9µM
CCn1c(COc2ccc(C)cc2)nnc1SCc1nc2ccccc2[nH]1	RORg inh 12.6µM, VP16 counter inconclusive
S=c1[nH]nc(-c2ccccc2)n1/N=C/c1ccc(-c2ccccc2Cl)o1	RORg inh 4.5µM, VP16 counter inconclusive, Six1-Eya2 blk inconclusive
CCn1c(SCC(=O)c2ccc(C)cc2)nnc1-c1ccoc1C	RORg inh inconclusive, VP16 counter 16µM
Cc1cc(C(=O)CN2C(=O)C(=O)N(Cc3ccccc3)C2=O)c(C)n1-c1ccccc1F	RORg inh inconclusive
CC(=O)Oc1cc2c(cc1Cl)C(c1cccs1)CC1(CC(C)(C)NC(=S)N1)O2 (configuration not stated)	RORg inh 10µM, VP16 counter inconclusive
Cc1cc(/C=C2/SC(=S)N(c3cccc(Cl)c3)C2=O)c(C)n1-c1cccnc1	Six1-Eya2 blk inconclusive (no result: RORg inh, VP16 counter, p53 reactivator)
NC(=O)C1CCN(Cc2nc3cc(C(F)(F)F)ccc3c(=O)[nH]2)CC1	none (no result: CtBP-E1A blk)
